# GIRK2 activator: Activates human GIRK2-containing potassium channels | P48051 | HEK293 GIRK2/NPY4 cells, thallium flux fluorescence | activation (% efficacy), % for hits at 37.5 µM | AID 1259324 | 34,000 tested, under 10 active;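 active means primary screen hit, no activity in plain HEK293 cells, and in GIRK2-only cells above 5% efficacy rising with concentration; inactive means the rest, including fluorescent compounds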;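 further: efficacy is normalized control-subtracted fluorescence 15 s after thallium addition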
# AMPAR-TARP mod: modulates AMPAR-stargazin complexes. O88602+P19491. HEK293 GluA2+stargazin, membrane potential dye (FDSS), glutamate EC50; hits were called plate by plate, in both directions. calls only at 30 µM. 3.5% of 40,000 active;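 active means any of four per-well response measures lying three or more SD from its plate-wide compound average, in either direction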
# Target sequence (O88602 whole entry, looked up): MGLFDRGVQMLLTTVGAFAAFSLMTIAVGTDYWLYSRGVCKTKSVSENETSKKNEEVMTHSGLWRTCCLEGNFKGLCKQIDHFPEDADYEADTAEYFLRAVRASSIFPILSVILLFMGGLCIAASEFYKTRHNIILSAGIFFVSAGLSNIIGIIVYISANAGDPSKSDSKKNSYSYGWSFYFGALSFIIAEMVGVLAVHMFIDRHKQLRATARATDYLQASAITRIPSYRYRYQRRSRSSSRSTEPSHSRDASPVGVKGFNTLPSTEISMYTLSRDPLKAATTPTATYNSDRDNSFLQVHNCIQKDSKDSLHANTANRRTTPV
# Target sequence (P19491 whole entry, looked up): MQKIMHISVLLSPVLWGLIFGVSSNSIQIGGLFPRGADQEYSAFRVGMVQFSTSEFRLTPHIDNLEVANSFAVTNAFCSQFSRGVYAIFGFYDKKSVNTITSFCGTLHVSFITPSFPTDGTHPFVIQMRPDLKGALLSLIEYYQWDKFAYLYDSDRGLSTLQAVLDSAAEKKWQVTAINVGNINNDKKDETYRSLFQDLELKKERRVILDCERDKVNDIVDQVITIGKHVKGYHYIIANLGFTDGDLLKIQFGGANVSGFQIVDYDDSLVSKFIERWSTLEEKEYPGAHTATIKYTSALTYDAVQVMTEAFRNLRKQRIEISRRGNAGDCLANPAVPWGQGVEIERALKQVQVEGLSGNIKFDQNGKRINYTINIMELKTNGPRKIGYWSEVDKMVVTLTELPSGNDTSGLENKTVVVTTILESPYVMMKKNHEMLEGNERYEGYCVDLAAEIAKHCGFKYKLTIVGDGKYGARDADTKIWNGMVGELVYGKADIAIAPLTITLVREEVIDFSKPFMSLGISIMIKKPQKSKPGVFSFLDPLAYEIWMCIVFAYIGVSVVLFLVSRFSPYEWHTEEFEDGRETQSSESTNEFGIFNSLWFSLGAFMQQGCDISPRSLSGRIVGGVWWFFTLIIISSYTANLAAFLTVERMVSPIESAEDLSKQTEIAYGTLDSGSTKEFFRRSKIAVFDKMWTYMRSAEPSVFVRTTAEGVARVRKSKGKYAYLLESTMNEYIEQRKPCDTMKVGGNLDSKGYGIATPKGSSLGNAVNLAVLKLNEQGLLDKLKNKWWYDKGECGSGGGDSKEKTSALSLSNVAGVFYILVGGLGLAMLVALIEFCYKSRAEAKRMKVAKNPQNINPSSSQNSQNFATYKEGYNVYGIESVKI
# * marks the source's active call; other numbers are inactive results; i = inactive; / = not tested or not shown; + = active, no number. This excerpt belongs to a sample that is enriched for hits.
SMILES,GIRK2 activator,AMPAR-TARP mod
O=C(Nc1ccc(SCc2ccccn2)nn1)c1cccs1,i,/
COC(=O)c1ccccc1-n1c(=O)c2ccccc2c2ccccc2c1=O,/,i
CCS(=O)(=O)N1CCCc2cc(NC(=O)NCc3ccc(OC)c(OC)c3)ccc21,i,i
COc1ccc(C2CCN(C(=O)c3cnccn3)C2)cc1 (configuration not stated),i,/
CCCNC(=O)CSc1ccnc2c1c(=O)n(C)c(=O)n2C,i,i
CCc1ccc(S(=O)(=O)Nc2ccc3c(c2)CCCN3S(=O)(=O)c2ccc(OC)cc2)cc1,/,i
O=C(c1cccs1)N1CCN(c2cc(N3CCCC3)ncn2)CC1,i,+
Cc1ccc(C)c(CSc2ccc(-c3ccc4c(c3)OCO4)nn2)c1,i,i
CCN(C(=O)Cn1cc(-c2ccc(C)cc2)c(N2CCOCC2)n1)c1cccc(C)c1,i,/
CCOC(=O)N1CCN(C(=O)CSc2ccnc3c2c(=O)n(C)c(=O)n3C)CC1,/,+
COc1ccc(N2CCN(CCCn3c(C)cn4c5c(=O)n(C)c(=O)n(C)c5nc34)CC2)cc1,/,i
O=S(=O)(Cc1ccc(Cl)cc1)NCC(c1ccco1)N1CCOCC1 (configuration not stated),i,+
O=C(Oc1ccccc1OC(=O)N1CCOCC1)N1CCOCC1,/,+
Cc1ccc(C(=O)Nn2cnc3c(cnn3-c3ccccc3)c2=O)cc1[N+](=O)[O-],i,i
CSc1ccccc1NC(=O)C(=O)NCCc1ccc(Cl)cc1,i,+
CSCCC(C)(O)CNC(=O)c1ccc(S(=O)(=O)N(C)C)cc1 (configuration not stated),i,i
CCn1c(SCC(=O)Nc2ccccc2C(F)(F)F)nnc1-c1cn(C)nc1OC,i,i
CCSc1ccccc1C(=O)NCC(O)Cc1ccccc1 (configuration not stated),i,+
CC(O)(CNS(=O)(=O)c1ccc(C(F)(F)F)cc1)c1ccccc1 (configuration not stated),i,/
Cn1cc(C(=O)N2CCCCCC2)cc(NC(=O)c2ccccc2Cl)c1=O,/,+
CCN(CC)C(=O)CSc1ccnc2c1c(=O)n(C)c(=O)n2C,i,i
CN1CCN(CC(O)COCCOc2ccc(Br)cc2)CC1 (configuration not stated),i,i
Cc1ccc(C)c(S(=O)(=O)Nc2ccc(C(=O)NCCc3ccccc3)cc2)c1,/,i
COc1cc(N2CCN(S(=O)(=O)c3c(C)noc3C)CC2)nc(OC)n1,i,i
Cc1ccnc(SCCn2c(N3CCOCC3)nc3c2c(=O)n(C)c(=O)n3C)n1,/,+
SMILES,GIRK2 activator,AMPAR-TARP mod
CCOc1ccc(NC(=O)CC(NCCCOC)C(=O)O)c([N+](=O)[O-])c1 (configuration not stated),/,i
CCCn1c(-c2ccc(OC)cc2)nc2c(c(=O)c3ccccc3n2C)c1=O,/,i
COc1ccc(OC)c2sc(N(Cc3ccncc3)C(=O)CCc3ccccc3)nc12,i,i
CCCNC(=O)Cn1nc2c(c1NC(=O)CCc1ccc(OC)cc1)CSC2,i,+
O=S(=O)(c1ccc(Oc2ccccc2Cl)cc1)N1CCCC1,/,+
CCN(CC)S(=O)(=O)c1ccc(C(=O)Nc2nnc(-c3cc(C)n(C)n3)o2)cc1,i,+
CNS(=O)(=O)c1ccc(C(=O)Nc2cccc(C(F)(F)F)c2)o1,i,+
COc1ccc(Cl)cc1C(=O)NCC(O)(c1ccccc1)C1CC1 (configuration not stated),/,+
Cn1nc(CNC(=O)c2cccc(C#N)c2)c2ccccc2c1=O,i,+
COCCn1c(SCc2ccc(Cl)cc2)nc2cc(C(=O)NC(C)C)ccc2c1=O,i,i
CN(C)c1oc(-c2ccccc2F)nc1S(=O)(=O)c1ccccc1,i,i
COC(=O)c1ccccc1NC(=O)Cn1c(=O)c(CNc2ccccc2)cc2ccc(OC)cc21,i,i
CN1CCN(c2nnnc3c2cnn3-c2ccccc2)CC1,i,i
COc1ccc(NC(=O)CSc2nnc(C)c3ccccc23)c(OC)c1,i,i
Cc1cccc(-n2c(=O)c3c(c4cc(C)ccc4n3C)n(CC(=O)Nc3c(C)cccc3C)c2=O)c1,/,i
O=C(CC1Nc2cccc3cccc(c23)NC1=O)Nc1cccc(C(F)(F)F)c1 (configuration not stated),/,+
Cc1ccnc(OCC(=O)NC(C)C)n1,i,i
Cc1cc(NC(=O)c2ccccc2Cl)n(-c2nc3c(cnn3-c3ccc(Cl)cc3)c(=O)[nH]2)n1,i,/
COc1ccc(OC)c(-c2ccc(SCC(=O)NC3CCCC3)nn2)c1,i,i
COCCn1c(-c2ccc(F)cc2)nc2c(c(=O)c3ccccc3n2C)c1=O,/,i
